Assay outcomes (PubChem)
This is a sample that favours compounds with a hit; in the whole collection about 4.8% have one here.
SMARCA2 act: SMARCA2 function activation, primary screen. AID 652017. activation, % at 9.1 µM. hit rate 1% among 370,000. MG213 cells, MMTV-luciferase reporter, dexamethasone, overnight; in the data active means activation above about 7.8%;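 further: 0% = vehicle wells and 100% = reference activator wells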
hcDAF12 agonist: H. contortus DAF-12 activation, primary screen; HEK293 hcDAF-12 lit1-tk-luc reporter, luminescence; 0% DMSO, 100% Δ7-dafachronic acid; hit rate 1.4% among 370,000; activation, % at 6.8 µM;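 active means activation above the mean of all tested compounds plus 3 SD, cut at about 5.5% in these data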;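 further: 100% = response to 3 µM Δ7-dafachronic acid high control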
DAX1 inh-1: inhibitors of DAX1 repression of SF-1 activated StAR promoter. AID 652010. inhibition, % at 6.8 µM. hit rate 1.1% among 370,000. HEK293T StAR-luciferase reporter, SF-1/DAX-1 repression relief;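 active means inhibition above the mean over all tested compounds plus 3 SD, cut at about 3.6% in these data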;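 further: 0% = DAX-1 cells with DMSO and 100% = cells lacking DAX-1 with DMSO; higher inhibition means more luminescence from relief of DAX-1 repression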
DAX1 inh-2: inhibitors of human orphan nuclear receptor DAX1 (NR0B1). HEK293 Gal4-DAX1 luciferase reporter, luminescence. AID 504766. P51843. inhibition, % at 6.75 µM. hit rate 0.99% among 340,000;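 active means inhibition above the mean over all tested compounds plus 3 SD, cut at about 4.2% in these data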;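 further: 0% = DAX1-transfected cells with DMSO and 100% = empty-vector control cells with DMSO; inhibition shows as a rise in luminescence from relieved DAX1 repression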
ssDAF-12 act: activators of S. stercoralis DAF-12 nuclear receptor; HEK293 ssDAF-12/GRIP1 lit1-tk-luc reporter, luminescence; % of 3 µM dafachronic acid response; activation, % at 6.8 µM; hit rate 1% among 370,000;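 active means activation above the mean over all tested compounds plus 3 SD, cut at about 0.9% in these data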;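 further: 0% = DMSO-only wells and 100% = 3 µM delta7-dafachronic acid wells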
hgDAF-12 ag: hgDAF-12 agonism, primary luciferase screen; HEK293 GAL4-hgDAF12 UAS-luciferase reporter, agonist luminescence; normalized to butyrate control; activation, % at 6.8 µM; hit rate 1.8% among 370,000;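 active means activation above a cutoff set at the mean of all screened compounds plus 3 SD, cut at about 10% in these data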;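 further: 0% = DMSO wells and 100% = sodium butyrate wells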
LXRb hcDAF ctr: counter-screen for hcDAF-12 agonists: agonists of human LXR-beta; shares compounds with hcDAF12 agonist; HEK293 Gal4-LXR tk-luc reporter, luminescence, 24 h; normalized: DMSO 0%, positive control 100%; activation, % at 6.8 µM; 3,400 tested, under 10 active;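 active means mean percent activation of the reporter above a cutoff set as the average over tested compounds plus their standard deviation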
Target sequence (P55055 whole entry, looked up, the tested form may be a part): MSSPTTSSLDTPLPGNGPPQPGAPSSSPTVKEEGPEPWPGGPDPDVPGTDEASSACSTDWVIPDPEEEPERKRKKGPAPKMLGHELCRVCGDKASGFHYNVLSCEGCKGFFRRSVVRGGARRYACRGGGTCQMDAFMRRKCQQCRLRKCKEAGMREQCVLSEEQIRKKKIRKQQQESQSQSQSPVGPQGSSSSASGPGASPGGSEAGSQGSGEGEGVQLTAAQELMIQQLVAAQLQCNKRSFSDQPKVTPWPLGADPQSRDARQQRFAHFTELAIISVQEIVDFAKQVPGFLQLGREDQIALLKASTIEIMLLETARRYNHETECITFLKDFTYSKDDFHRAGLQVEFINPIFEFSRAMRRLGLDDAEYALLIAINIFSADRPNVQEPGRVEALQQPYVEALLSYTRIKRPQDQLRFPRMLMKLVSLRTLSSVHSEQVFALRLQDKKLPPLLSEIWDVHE
hcDAF12 conf: hcDAF-12 agonism, confirmation assay; shares compounds with hcDAF12 agonist; HEK293 hcDAF-12 lit1-tk-luc reporter, luminescence; % of Δ7-dafachronic acid response; activation, % at 6.8 µM; hit rate 61% among 3,400;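 active means mean activation across triplicate tests above the threshold derived from the earlier primary screen, cut at about 5.5% in these data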;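 further: 0% = DMSO only wells and 100% = 3 µM Δ7-dafachronic acid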
* = called active by the depositor.

What do the screens show for `O=C1NC(=O)C(CC(=O)N(Cc2ccco2)C2(C(=O)NC3CCCC3)CCCCC2)N1` (configuration not stated)?
SMARCA2 act: -2; hcDAF12 agonist: 0; DAX1 inh-1: 0; DAX1 inh-2: 2; ssDAF-12 act: -1; hgDAF-12 ag: 1

How did CC(C)(C)NC(=O)C(c1ccc(O)cc1)N(Cc1ccco1)C(=O)Cn1nnc(-c2cccs2)n1 (configuration not stated) do in these assays?
SMARCA2 act: 2; hcDAF12 agonist: 8.2*; DAX1 inh-1: 0; DAX1 inh-2: -1; ssDAF-12 act: -1; hgDAF-12 ag: -2; LXRb hcDAF ctr: 0; hcDAF12 conf: 0

How did O=c1cc(/C=C/c2ccccc2)oc2ccccc12 do in these assays?
SMARCA2 act: 4; hcDAF12 agonist: 6.9*; DAX1 inh-1: 3.7*; DAX1 inh-2: 1; ssDAF-12 act: 1.6*; hgDAF-12 ag: 12*; LXRb hcDAF ctr: 1; hcDAF12 conf: 9.4*

What do the screens show for `CCN(CC)CCn1c(NC(=O)c2ccc(C)cc2)nc2ccccc21`?
SMARCA2 act: 2; hcDAF12 agonist: 11*; DAX1 inh-1: 1; DAX1 inh-2: 3; ssDAF-12 act: 1.0*; hgDAF-12 ag: 10; LXRb hcDAF ctr: 0; hcDAF12 conf: 5

How did CC(C)(C)CN1CCN(CC#Cc2ccccc2)CC1CCO (configuration not stated) do in these assays?
SMARCA2 act: -2; hcDAF12 agonist: 7.5*; DAX1 inh-1: 0; DAX1 inh-2: 2; ssDAF-12 act: -1; hgDAF-12 ag: 3; LXRb hcDAF ctr: 0; hcDAF12 conf: 5

What do the screens show for `CCOC(=O)N1CCN(C(=O)C[C@H]2C[C@@]3(C(=O)OC)C(=C[C@H](C(C)C)O[C@@H]3C3CC3)N(Cc3ccccc3)C2=O)CC1`?
SMARCA2 act: -5; hcDAF12 agonist: -1; DAX1 inh-1: 0; ssDAF-12 act: -1; hgDAF-12 ag: -1

How did Cc1c(C#N)c(=O)c(-[n+]2ccccc2)c([S-])n1-c1ccc(Cl)cc1 do in these assays?
SMARCA2 act: 2; hcDAF12 agonist: 7.3*; DAX1 inh-1: 1; DAX1 inh-2: 3; ssDAF-12 act: -2; hgDAF-12 ag: 2; LXRb hcDAF ctr: 0; hcDAF12 conf: 0

How did Cc1cc(NC(=O)CSc2nnnn2C2CCCC2)no1 do in these assays?
SMARCA2 act: 1; hcDAF12 agonist: 0; DAX1 inh-1: 0; DAX1 inh-2: 0; ssDAF-12 act: -1; hgDAF-12 ag: 1

How did Cc1cccc(-c2cccc3c4c([nH]c23)[C@@H]2C[C@H](N(C)C(=O)c3ccccc3F)[C@H]([C@H](C)O)CN2CC4)c1 do in these assays?
SMARCA2 act: -1; hcDAF12 agonist: 2; DAX1 inh-1: 0; ssDAF-12 act: -2; hgDAF-12 ag: -1

What do the screens show for `O=C(O)Cc1ccc2ccc3ccccc3c2c1`?
SMARCA2 act: -3; hcDAF12 agonist: 8.5*; DAX1 inh-1: 0; ssDAF-12 act: 0; hgDAF-12 ag: 1; LXRb hcDAF ctr: 0; hcDAF12 conf: 5

What do the screens show for `Cc1cnc(NC(=O)c2cc3c(s2)CCCC3)s1`?
SMARCA2 act: 1; hcDAF12 agonist: 9.0*; DAX1 inh-1: 2; DAX1 inh-2: -2; ssDAF-12 act: 0; hgDAF-12 ag: 3; LXRb hcDAF ctr: 2; hcDAF12 conf: 7.0*

How did C/C(=N/NC(=O)c1ccccc1)C(=O)O do in these assays?
SMARCA2 act: -1; hcDAF12 agonist: 1; DAX1 inh-1: 1; DAX1 inh-2: 0; ssDAF-12 act: -1; hgDAF-12 ag: -1

What do the screens show for `C[C@@H]1CN([C@H](C)CO)S(=O)(=O)c2ccc(Br)cc2O[C@H]1CN(C)CC1CCOCC1`?
SMARCA2 act: 0; hcDAF12 agonist: -1; DAX1 inh-1: -1; ssDAF-12 act: 0; hgDAF-12 ag: -1

What do the screens show for `CCOC(=O)N1CCN(c2ncnc3c2cnn3-c2ccc(OC)cc2)CC1`?
SMARCA2 act: -1; hcDAF12 agonist: 0; DAX1 inh-1: -1; DAX1 inh-2: 0; ssDAF-12 act: -2; hgDAF-12 ag: 2

How did O=C(Nc1ccccn1)c1onc2c1CCCC2 do in these assays?
SMARCA2 act: 5; hcDAF12 agonist: 8.0*; DAX1 inh-1: 2; DAX1 inh-2: -3; ssDAF-12 act: 0; hgDAF-12 ag: 6; LXRb hcDAF ctr: 1; hcDAF12 conf: 5.8*

Results for CCOC(=O)C(=NCC1CCCO1)NNc1cc(Cl)ccc1Cl (configuration not stated) ?
SMARCA2 act: 0; hcDAF12 agonist: 7.5*; DAX1 inh-1: 0; DAX1 inh-2: 0; ssDAF-12 act: -1; hgDAF-12 ag: 1; LXRb hcDAF ctr: 0; hcDAF12 conf: 1

How did Cc1ccc2nc(-c3ccc(Br)o3)oc(=O)c2c1 do in these assays?
SMARCA2 act: 1; hcDAF12 agonist: 0; DAX1 inh-1: 1; DAX1 inh-2: 0; ssDAF-12 act: 0; hgDAF-12 ag: 4

How did N#Cc1cccc(NC(=O)OC2CC3CC2[C@H]2CCCCN2C3)c1 (some centres not stated) do in these assays?
SMARCA2 act: -3; hcDAF12 agonist: -2; DAX1 inh-1: -1; ssDAF-12 act: -1; hgDAF-12 ag: 0

Results for Nc1[nH]c(C(=O)c2ccc(Br)cc2)c(-c2ccccn2)c1C(=O)NCCc1c[nH]c2ccccc12 ?
SMARCA2 act: -7; hcDAF12 agonist: 0; DAX1 inh-1: -1; ssDAF-12 act: 0; hgDAF-12 ag: -1

How did O=C(N[C@H](C(=O)N1CCC[C@H]1C(=O)NC1CCCC1)c1ccccc1)c1ccc(Cl)c(Cl)c1 do in these assays?
SMARCA2 act: 0; hcDAF12 agonist: 1; DAX1 inh-1: 0; ssDAF-12 act: 0; hgDAF-12 ag: -3

What do the screens show for `CC(c1cc(F)ccc1O)c1c[nH]c2ccccc12` (configuration not stated)?
SMARCA2 act: -2; hcDAF12 agonist: 6.7*; DAX1 inh-1: 0; ssDAF-12 act: 0; hgDAF-12 ag: 2; LXRb hcDAF ctr: 0; hcDAF12 conf: 6

How did COc1ccc(OCc2cc(C(=O)N3CCC(OC)CC3)no2)c2ccccc12 do in these assays?
SMARCA2 act: 2; hcDAF12 agonist: 7.8*; DAX1 inh-1: 3.8*; DAX1 inh-2: 3; ssDAF-12 act: 1; hgDAF-12 ag: 9; LXRb hcDAF ctr: 0; hcDAF12 conf: 6.4*
